Source: PubChem BioAssay (NCATS)
Values joined by “and” are separate entries in the source; they are usually repeats but may differ in a detail not shown here. Equal values may be shown once. Inconclusive results are not listed. Active and inactive are the calls of the source. Unless noted, calls come from the whole dose curve; as a rule, active = well fitted curve in the direction sought with a large enough effect; inconclusive = small, poorly fitted or top-dose-only effect, or another doubt; inactive = no such curve, though single readings can be large; an effect the other way counts as inactive or inconclusive.

Assays:
[1] = biological target: Cellular tumor antigen p53 (Homo sapiens) (UniProt P04637); test: Primary qHTS for small molecule compounds that upregulate eGFP-tagged delta133p53alpha (in C-terminal) cells. (AID 2060324); note: potency is the fitted concentration of half-maximal effect
Chain of Cellular tumor antigen p53 (Homo sapiens) (P04637 whole entry, looked up): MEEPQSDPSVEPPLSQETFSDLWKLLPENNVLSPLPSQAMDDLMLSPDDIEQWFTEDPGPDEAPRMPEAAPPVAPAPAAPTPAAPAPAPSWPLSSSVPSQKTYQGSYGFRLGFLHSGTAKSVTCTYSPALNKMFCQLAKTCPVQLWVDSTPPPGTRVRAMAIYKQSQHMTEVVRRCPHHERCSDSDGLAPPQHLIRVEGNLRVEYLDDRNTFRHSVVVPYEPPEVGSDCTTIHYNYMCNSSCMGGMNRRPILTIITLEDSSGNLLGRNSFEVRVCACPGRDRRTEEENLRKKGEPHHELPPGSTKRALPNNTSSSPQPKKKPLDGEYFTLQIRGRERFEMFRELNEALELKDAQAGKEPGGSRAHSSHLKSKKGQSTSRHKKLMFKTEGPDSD
Procedure, shortened: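 NCI-H358 cells pre-induced 24 h with 100 ng/ml doxycycline to express delta133p53alpha-eGFP, then dosed in doxycycline-free medium for 24 h at 37C. Fixed, Hoechst-stained; GFP intensity by laser scanning cytometry, normalized to DMSO wells.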

[2] = biological target: Aldehyde dehydrogenase, mitochondrial (Homo sapiens) (UniProt P05091); test: qHTS for Inhibitors of the Aldehyde Dehydrogenase Family (ALDH2) Validation screens (AID 2061302; active = well fitted inhibition curve with a large enough effect; title and protocol of this record describe different tests; note: potency is the fitted concentration of half-maximal effect)
[3] = biological target: Aldehyde dehydrogenase, mitochondrial (Homo sapiens) (UniProt P05091); test: qHTS for Inhibitors of the Aldehyde Dehydrogenase Family (ALDH2) Primary screen (AID 2061308); note: nearly all actives have a fitted effect of over 55% in size; note: potency is the fitted concentration of half-maximal effect
[4] = biological target: Retinaldehyde dehydrogenase 3 (Homo sapiens) (UniProt P47895); test: qHTS for Inhibitors of the Aldehyde Dehydrogenase Family (ALDH1A3) Validation screen (AID 2061312); note: % is set by controls: 0 for no effect and ±100 for the full control effect; nearly all actives have a fitted effect of over 45% in size
[5] = biological target: Retinaldehyde dehydrogenase 3 (Homo sapiens) (UniProt P47895); test: qHTS for Inhibitors of the Aldehyde Dehydrogenase Family (ALDH1A3) Primary screen (AID 2061315);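 note: plate controls were DMSO vehicle for no effect and reference inhibitor for full effect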
[6] = BET inhibitor-based combinations targeting novel dependencies in MECOM-rearranged (r) AML: SET-2 cell line (AID 2202231); conditions: SET-2 AML cells viability, CellTiter-Glo luminescence, 48 h; viability: hits give low values, concentration not given here; note: nearly all actives have a fitted effect of over 35% in size; note: potency is the fitted concentration of half-maximal effect;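 for viability: plate controls were DMSO treated cells for no effect and wells without cells for full effect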
Procedure, shortened: (§1)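 Luminescent ATP readout (CellTiter-Glo) after 48 hr drug exposure gives viability. Curves span 11 concentrations and are normalized to DMSO and empty wells. Activity is reported as area under the curve and its Z-transform within each cell line.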

[7] = BET inhibitor-based combinations targeting novel dependencies in MECOM-rearranged (r) AML: OCI-AML3 cell line (AID 2202232); conditions: Potency: OCI-AML3 viability; note: nearly all actives have a fitted effect of over 35% in size; note: potency is the fitted concentration of half-maximal effect
Procedure, shortened: as §1

[8] = BET inhibitor-based combinations targeting novel dependencies in MECOM-rearranged (r) AML: HNT-34 cell line (AID 2202234);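 note: plate controls were vehicle wells for no effect and cell-free wells for full effect; nearly all actives have a fitted effect of over 35% in size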
Procedure, shortened: (§2)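 Luminescent ATP readout (CellTiter-Glo, 15 min at room temperature) after 48 hr drug exposure gave viability. Dose-response curves, normalized to DMSO and empty-well controls, were summarized as area under the curve and its mean-centred Z-score.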

[9] = BET inhibitor-based combinations targeting novel dependencies in MECOM-rearranged (r) AML: UCSD-AML1 cell line (AID 2202235); note: nearly all actives have a fitted effect of over 40% in size; note: potency is the fitted concentration of half-maximal effect
Procedure, shortened: as §2

[10] = BET inhibitor-based combinations targeting novel dependencies in MECOM-rearranged (r) AML: AML-191 cell line (AID 2202236; note: nearly all actives have a fitted effect of over 35% in size; note: potency is the fitted concentration of half-maximal effect)
Procedure, shortened: as §1

[11] = BET inhibitor-based combinations targeting novel dependencies in MECOM-rearranged (r) AML: AML-194 cell line (AID 2202237; note: nearly all actives have a fitted effect of over 40% in size; note: potency is the fitted concentration of half-maximal effect)
Procedure, shortened: as §1

[12] = biological target: Aldehyde dehydrogenase, mitochondrial (Homo sapiens) (UniProt P05091); test: qHTS for Inhibitors of the Aldehyde Dehydrogenase Family (ALDH2) Confirmatory screens (AID 2061303; active = well fitted inhibition curve with a large enough effect; title and protocol of this record describe different tests; note: nearly all actives have a fitted effect of over 45% in size; note: potency is the fitted concentration of half-maximal effect)
[13] = qHTS for Inhibitors of the Aldehyde Dehydrogenase Family (ALDH1A2, ALDH1A3, ALDH2, ALDH3A1) (AID 2061307); note: nearly all actives have a fitted effect of over 50% in size; for Potency: test system not described further here; potency is the fitted concentration of half-maximal effect
[14] = biological target: Retinaldehyde dehydrogenase 3 (Homo sapiens) (UniProt P47895); test: qHTS for Inhibitors of the Aldehyde Dehydrogenase Family (ALDH1A3) Confirmatory screens (AID 2061311); note: nearly all actives have a fitted effect of over 60% in size; note: potency is the fitted concentration of half-maximal effect
[15] = biological target: Retinal dehydrogenase 2 (Homo sapiens) (UniProt O94788); test: qHTS for Inhibitors of the Aldehyde Dehydrogenase Family (ALDH1A2) Confirmation screens (AID 2061314); note: nearly all actives have a fitted effect of over 65% in size; note: potency is the fitted concentration of half-maximal effect
[16] = biological target: Aldehyde dehydrogenase 1A1 (Homo sapiens) (UniProt P00352); test: qHTS for Inhibitors of the Aldehyde Dehydrogenase Family (ALDH1A1) Confirmatory screens (AID 2061316); note: nearly all actives have a fitted effect of over 65% in size; note: potency is the fitted concentration of half-maximal effect
[17] = BET inhibitor-based combinations targeting novel dependencies in MECOM-rearranged (r) AML: MV-4-11 cell line (AID 2202233); note: nearly all actives have a fitted effect of over 45% in size; note: potency is the fitted concentration of half-maximal effect
Procedure, shortened: as §2

CC(=O)NCCc1c[nH]c2ccc(O)cc12
inactive: Potency [1] | Potency [2]

O=C(c1ccc(F)cc1)C1CCN(CCn2c(=O)[nH]c3ccccc3c2=O)CC1
inactive: Potency [1] | Potency [2] | Potency [3] | Potency [4] | Potency [5]

O=C(c1ccc2c(c1)OCCO2)N1CCCCC1
inactive: Potency [1] | Potency [2] | Potency [4]

CCCc1nn(C)c2c(=O)[nH]c(-c3cc(S(=O)(=O)N4CCN(C)CC4)ccc3OCC)nc12
inactive: Potency [1] | Potency [2] | Potency [3] | Potency [4] | Potency [5] | viability [6] 114% | Potency [7] | Potency [8] | Potency [9] | Potency [10] | Potency [11]

NC(C(=O)N[C@@H]1C(=O)N2C(C(=O)O)=C(Cl)CS[C@H]12)c1ccccc1 (some centres not stated)
inactive: Potency [1] | Potency [2]

N=c1nc(N2CCCCC2)cc(N)n1O
inactive: Potency [1] | Potency [2] | Potency [4]

N=c1c[n+](N2CCOCC2)[n-]o1
inactive: Potency [1] | Potency [2]

CN(C)CC/C=C1\c2ccccc2COc2ccccc21
inactive: Potency [1] | Potency [2] | Potency [4]

CSc1ccc2c(c1)N(CCC1CCCCN1C)c1ccccc1S2 (configuration not stated)
inactive: Potency [1] | Potency [2] | Potency [4]

CN(C)C(=O)[C@H](O)[C@H](Cc1ccccc1)NC(=O)c1cc2cc(Cl)ccc2[nH]1
inactive: Potency [1] | Potency [2] | Potency [3] | Potency [4] | Potency [5] | viability [6] 95.3% | Potency [9] | Potency [10]

CC(C)(C)c1ccc(/C=C/C(=O)Nc2ccc3c(c2)OCCO3)cc1
inactive: Potency [1] | Potency [2] | Potency [4]

CC(C)N(CCC(=O)c1ccc2ccccc2c1)Cc1ccccc1
active: Potency [1] 23.9 µM | Potency [2] 355 nM and 2.51 µM | Potency [12] 3.16 µM | Potency [13] 0.0127 µM | Potency [3] 0.251 µM | Potency [14] 0.283 µM | Potency [15] 0.0565 µM | Potency [16] 0.0449 µM | Potency [6] 8.33 µM | Potency [7] 4.17 µM | Potency [17] 2.09 µM | Potency [9] 4.17 µM | Potency [10] 6.61 µM | Potency [11] 7.42 µM

O=C1OC(=O)C2C3CCC(O3)C12 (configuration not stated)
inactive: Potency [1] | Potency [2] | Potency [4]

CC(=O)[C@H]1CCC2C3CC=C4C[C@@H](OS(=O)(=O)O)CC[C@]4(C)C3CC[C@@]21C (some centres not stated)
inactive: Potency [1] | Potency [2] | Potency [4]

CN1CCN(C2Cc3ccccc3Sc3ccc(Cl)cc32)CC1 (configuration not stated)
inactive: Potency [1] | Potency [2] | Potency [4]

C[N+]1(CCCCC[N+]2(C)CCCC2)CCCC1
inactive: Potency [1] | Potency [2]

O=S(=O)(c1cccc2c(Cl)cccc12)N1CCCNCC1
inactive: Potency [1] | Potency [2] | Potency [4]

O=c1c2ccccc2nc2n1CCc1c-2[nH]c2ccccc12
inactive: Potency [1] | Potency [2] | Potency [3] | Potency [4] | Potency [5]

COc1ccc2cc([C@H](C)C(=O)O)ccc2c1
inactive: Potency [1] | Potency [2] | Potency [3] | Potency [4] | Potency [5] | Potency [7] | Potency [17] | Potency [8] | Potency [9] | Potency [10] | Potency [11]

CCN1C(=O)C=CC1=O
inactive: Potency [1] | Potency [12] | Potency [13] | Potency [14] | Potency [15] | Potency [16]
active: Potency [2] 12.6 µM

CCCC(=O)NCCc1c2n(c3ccc(OC)cc13)CCCc1ccccc1-2
inactive: Potency [1] | Potency [2] | Potency [4]

CCCNC(C)C(=O)Nc1ccccc1C (configuration not stated)
inactive: Potency [1] | Potency [2] | Potency [4]

O=S(=O)(c1cccc2c(I)cccc12)N1CCCNCC1
inactive: Potency [1] | Potency [2] | Potency [13] | Potency [15] | Potency [17] | Potency [8] | Potency [9] | Potency [10] | Potency [11]
active: Potency [7] 20.9 µM

C=CCc1cccc(C=NNC(=O)CN2CCN(Cc3ccccc3)CC2)c1O
inactive: Potency [1] | Potency [2] | Potency [4]

S=C(S)N1CCCC1
active: Potency [1] 15.1 µM | Potency [2] 3.16 µM

Nc1ccn([C@H]2O[C@H](CO)[C@@H](O)C2(F)F)c(=O)n1
inactive: Potency [1] | Potency [2]

CC(C)NNC(=O)c1ccncc1
inactive: Potency [1] | Potency [2] | Potency [4]
